Our source for the activation values is PubChem BioAssay AID493084 (National Center for Advancing Translational Sciences (NCATS), 2011).

Where “and” joins values, the source holds several entries; their conditions need not be identical. Equal values may be shown once. Among all 360,000 compounds or so, about 650 (0.18%) were called active. The list comes from a sample in which actives are over-represented; it also holds similar structures and randomly drawn compounds. Values without a mark were called inactive. No stated cut-off is given here; in the data, active means activation above about 30%; inactive means the rest.

The target in the test is Thyrotropin-releasing hormone receptor (Homo sapiens) (UniProt P34981). The experiment in a line: qHTS for Small Molecule Agonists and Allosteric Enhancers of Human TRH Receptor: Primary Screen for Agonists. Further: 0% is about no effect. The settings on record: TRHR cells, calcium flux fluo-8, FDSS agonist mode; at 2 µM; hits give high values. The source says: NIH Chemical Genomics Center [NCGC] NIH Molecular Libraries Probe Centers Network [MLPCN] MLPCN Grant: MH089816-01 Assay Submitter (PI): Marvin Gershengorn This project aims to identify small drug-like molecules that activate (agonists) the thyrotropin releasing hormone (TRH) receptor (TRHR) or enhance its TRH-stimulated activity (allosteric enhancers). TRHR, a drug-accessible cell surface receptor expressed in specific brain regions, and its ligand TRH have been implicated in several central nervous system disorders, including depression and anxiety. Small molecule TRHR agonists or allosteric enhancers that are metabolically stable and able to cross the blood-brain barrier might serve as probes to elucidate the roles of brain TRH receptors in animal models, and might be valuable as lead compounds for the development of drugs to treat patients with central nervous system disorders. Upon TRHR-Gq activation in TRHR cells, intracellular calcium is released from stores in the endoplasmic reticulum. […] This primary screen measures compound-induced activation of calcium release.
Sequence of Thyrotropin-releasing hormone receptor (Homo sapiens) (P34981 whole entry, looked up): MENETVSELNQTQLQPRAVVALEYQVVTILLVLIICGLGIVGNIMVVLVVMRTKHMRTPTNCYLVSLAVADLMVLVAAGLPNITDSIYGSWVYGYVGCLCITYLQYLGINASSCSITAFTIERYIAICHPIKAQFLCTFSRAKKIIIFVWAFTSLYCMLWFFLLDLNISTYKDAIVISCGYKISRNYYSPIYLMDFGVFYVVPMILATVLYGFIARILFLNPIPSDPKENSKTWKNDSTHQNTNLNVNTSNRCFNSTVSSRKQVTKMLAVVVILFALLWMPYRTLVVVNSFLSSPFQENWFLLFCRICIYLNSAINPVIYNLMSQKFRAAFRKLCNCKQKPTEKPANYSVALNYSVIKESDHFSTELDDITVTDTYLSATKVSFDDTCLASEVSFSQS
For the HTS assay freshly prepared cells are plated at a density of 2000/well in 3 ul of complete DMEM medium containing 10% serum in 1536-well plates and cultured over night at 37 C in a humidified incubator with 5% CO2. The next day, 2 ul of a no wash calcium dye (ABD Bioquest) was added to the cells and plates were incubated at room temperature for 1 hour. For the assay, assay plates were loaded into the FDSS kinetic plate reader. A 10 cycle (1 second/cycle) baseline measurement is taken and then the FDSS online 1536 pintool delivers 23 nl of compound library (as well as TRH controls) to the plate. The plate is measured for kinetically at 1 cycle/sec for 180 seconds and is considered to be the agonist portion of the assay (eg, compounds which activate a positive calcium response during this portion are flagged as potential agonists). Following the 180 second read, 1 ul of either an EC20 (positive modulation assay) is delivered by an onboard pipette head. Measurements are taken kinetically for an additional 180 seconds. TRHR FDSS Screening Protocol 1. Reagent, 3 uL 2000 cells/well 1536 TC treated Black plate in media containing 10% FCS 2. Time, 18 hours, 33.5C 5% CO2 (cells grown at 37C) 3. Reagent, 2 uL ABD fluo-8 Ca dye 4. Time, 30 min-1.5hrs hours, Room temp (6 plates/batch) 5. Detector, EX 480/EM 530C, FDSS 10 cycles baseline (1sec/cycle) 6. Compound, 23 nL of stock solution from library 7. Detector, EX 480/EM 530C, FDSS […] (1sec/cycle) Agonist mode 8. Compound, 1 ul EC20 of TRH made up in HEPES HBSS, 10 nM final 9. Detector, EX 480/EM 530C, FDSS 100 cycles (1sec/cycle) Potentiator mode
In general terms: Quantitative high-throughput screening tests each substance at several concentrations.
With `CCc1ccccc1NC(=O)CCOc1ccccc1`, the activation was 0.744% and -1.55%. As for `COc1ccccc1N1CCN(S(=O)(=O)CCNC(=O)COc2ccc(F)cc2)CC1`, the activation was -0.566%. For `CC(C)CNc1ncnc2c1nnn2C` the value was -0.593%. In the case of `O=[S+]([O-])(c1ccc2c(c1)OCCO2)N1CCN([S+](=O)([O-])c2c(Cl)cc(Cl)cc2Br)CC1`, the activation is -1.11%. For `CN(C)c1ccc(C(=O)NCC(=O)OC(C(=O)Nc2cc(C(F)(F)F)ccc2Cl)c2ccccc2)cc1` (stereo unspecified), the activation is 0.138%. In the case of `CCCCCCc1cc2cc(-c3nnc(-c4ccccc4)o3)c(=O)oc2cc1O`, the activation was 185% (active). `Cn1nnnc1Sc1ncnc2scc(-c3ccccc3[N+](=O)[O-])c12`: the activation was -0.547%.

Take `Cc1ccccc1CNC(=O)C1CCCN(S(=O)(=O)N(C)c2ccc(F)cc2)C1` (stereo unspecified): the activation is -0.334%. On to `CCC(CC)c1nn2cc(-c3ccccc3)nc2s1`, for which the activation is 6.57%. For `Cc1cccc(-n2ncc(C(=O)N3CCN(c4ccc(Cl)cc4)CC3)c2C2CCN(C(=O)OC(C)(C)C)CC2)c1` the value was 3.67%. For `COc1ccc(N2CCN(C3=NS(=O)(=O)C(c4cccc(Br)c4)=C3C)CC2)cc1` the value was -0.301%; for `O=C(NCCCO)C(=O)Nc1c2c(nn1-c1ccc(F)cc1)CSC2`, -1.01%; for `COc1cc(/C=C2/SC(=S)N(Cc3ccccc3)C2=O)cc(OC)c1O`, 33.6% (active). Take `N#Cc1nc(Nc2cc(F)cc(Cl)c2)nc(NC2CCCC2)n1`: the activation is 1.3%. For `CC(=O)c1ccc(NC(=O)CSc2nc(-c3ccccc3F)nc3c2c(=O)n(C)c(=O)n3C)cc1` the value was 0.407%; for `Cc1ccc2nc(N3C(=O)C(O)=C(C(=O)c4ccco4)C3c3cccc(O)c3)sc2c1` (stereo unspecified), 0.69%. Next, `Nc1ccc2nc3c(=O)[nH]c(=S)[nH]c3nc2c1`: 35.9% (active). Next, `COc1ccc(-c2onc(C)c2C)cc1S(=O)(=O)NCC1CCN(Cc2cccc(F)c2)CC1`: -0.0549%; `Cc1ccc2nc(/C(C#N)=C/c3ccccc3F)[nH]c2c1`: 1.62%; `CCOC(=O)c1ccc2[nH]c3c(c2c1)CCCC3NC=O` (stereo unspecified): 0.37%.

As for `CCc1ccc(N(CC)C(=O)CCn2cnc3onc(-c4ccc(F)cc4)c3c2=O)cc1`, the activation is 0.0408%. Next, `N#CN1CCC(NS(=O)(=O)c2cccc(F)c2)C1` (stereo unspecified): 0.751%. Next, `CC(NC(=O)CCc1cn(Cc2ccccc2Cl)c2ccccc12)c1ccccc1` (stereo unspecified): 0.58%; `NC(=O)c1ccc(NC(=O)COC(=O)C(Cc2ccccc2)NC(=O)c2ccccc2)cc1` (stereo unspecified): -0.12%. For `Cn1c(=O)[nH]c(=O)c2c1[nH]c(=S)n2Cc1ccccc1` the value was 0.0169%; for `CC1(C(=O)NCCc2c[nH]c3ccccc23)C=CC2(CCCCC2)N1C(=O)c1ccccc1` (stereo unspecified), 0.212%. As to `C/C(=C/c1ccccc1)C(=O)N1CCN(c2ccccc2)CC1`, the activation is -0.0779%. As to `CCOc1cc(/C=C(/C#N)c2ccc(Cl)cc2)cc(Cl)c1OCC(=O)O`, the activation is -0.184%. With `CCOc1cccc2c1N[C@@H](c1ccc(C(=O)O)cc1)[C@H]1CC=C[C@@H]21`, the activation is 0.0412%. For `O=C1CC(c2nnc(Cc3ccc(Cl)cc3)o2)CN1c1ccccc1` (stereo unspecified) the value was -0.928%; for `COc1cccc(C(=O)NC(=O)Nc2nc(C)cc(C(F)(F)F)n2)c1`, 1.04%. Next, `CCOC(=O)c1c(S(=O)(=O)N2CCCC(C(=O)NCc3ccc(F)cc3)C2)c(C)n(CC)c1C` (stereo unspecified): -0.483%; `CCOc1ccc2nc(N3CCC(C(=O)Nc4cc(C)ccc4C)CC3)sc2c1`: -0.106%. With `CCOC(=O)c1ccc(-c2ccc(/C=C(\C#N)C(=O)Nc3ccc(C)cc3)o2)cc1`, the activation is 1.6%.

With `CCCCN1C(=O)c2[nH]nc(-c3ccccc3O)c2C1c1cccc(OCc2ccccc2)c1` (stereo unspecified), the activation is 0.132%. For `COc1ccc(CNC(=O)c2cc3c(-c4ccccc4F)nn(C)c3s2)c(OC)c1` the value was -0.894%.

Take `O=C1NC(=O)C2C1C(c1ccc([N+](=O)[O-])cc1)=NN2Cc1ccccc1` (stereo unspecified): the activation was 34% (active). For `Cc1ccc(Cl)cc1N1CCN(C(=O)c2cn(C)c3ccc(S(=O)(=O)N(C)C4CCCCC4)cc3c2=O)CC1` the value was -1.19%; for `CCC(C)Nc1oc(-c2ccc(COc3ccc(Cl)cc3)o2)nc1C#N` (stereo unspecified), 0.327%. For `CCOC(=O)c1cc(-c2ccc(OC)c(S(=O)(=O)Nc3ccc(OC)cc3OC)c2)on1` the value was 1.19%. In the case of `NC(=O)c1ccc(NC(=O)COC(=O)c2c3c(nc4ccccc24)/C(=C\c2ccc4c(c2)OCO4)CCC3)cc1`, the activation was 50.8% (active). For the compound `CCNS(=O)(=O)c1ccc(NC(=O)CSc2nc(-c3ccco3)cc(C(F)(F)F)n2)cc1`, the activation is -0.0767%.

Consider `CCOc1cccc(CC(=O)N2CCc3c([nH]c4ccccc34)C2c2ccc(OC)cc2)c1OCC` (stereo unspecified), for which the activation was 0.0175%.

As to `CN1CCOc2cc(S(=O)(=O)N3CCN(S(=O)(=O)c4c(F)cccc4F)CC3)cnc21`, the activation is -0.448%. Take `O=C(CCS(=O)(=O)c1cc(Br)cc2c1N(C(=O)C1CC1)CC2)Nc1ccc(C(F)(F)F)cc1`: the activation was -0.155%. In the case of `COc1ccc(CCNC(=O)CCCCn2c(=O)c3ccccc3n(Cc3ccccc3)c2=O)cc1OC`, the activation is -0.65%. For `CCOc1ccc(/C=C(\C#N)c2nc3ccccc3c(=O)[nH]2)cc1OC` the value was 2.27%. In the case of `O=C(CNC(=O)c1ccc(Cl)c(C(F)(F)F)c1)OC(C(=O)Nc1cc(C(F)(F)F)ccc1Cl)c1ccccc1` (stereo unspecified), the activation was 1.33%.

`CCOC(=O)CNC(=O)c1cc2c(=O)n3cccc(C)c3nc2s1`: the activation was -0.701%. For `O=C(O)c1ccc(CSc2nc3cccnc3n2Cc2cccc(F)c2)cc1` the value was -0.0878%. `Cc1cccc(C)c1-n1ncc(C(=O)NCCCN2CCCCC2)c1C1CCN(C(=O)OC(C)(C)C)CC1`: the activation was 0.838%.

Turning to `C/C(=N\NC(N)=S)c1ccncc1`, the activation was 0.334%. Turning to `Cc1nc2ccn(Cc3cccnc3)c(=O)c2cc1C(=O)N1CCN(c2ccccc2F)CC1`, the activation is -0.337%. For `Cc1cc2c(s1)c1cnn(Cc3c(F)cccc3Cl)c(=O)c1n2C` the value was -0.043%; for `COc1ccccc1-n1c(-c2ccc(C)cc2)cn2c3c(=O)n(C)c(=O)n(C)c3nc12`, 0.636%; for `Cc1ccccc1Cn1nc(C)c(NC(=O)c2cc(-c3ccc(F)cc3)on2)c1C`, -0.526%. In the case of `O=C(NCc1nnc(C(=O)Nc2ccc(C(F)(F)F)cc2Cl)o1)c1ccccc1`, the activation is -2.31%. With `Cc1ccc(C)c(N2CCN(C(=O)Cc3c(C(=O)O)c(C)cn3C)CC2)c1`, the activation is -0.0012%. For `COc1ccc(CNC(=O)Cn2nnc(-c3ccccc3F)n2)cc1` the value was -0.359%. For `COc1cc(C(=O)NCCS(=O)(=O)N2CCN(c3ccccc3)CC2)cc(OC)c1OC`, the activation is 0.101%. Next, `N#Cc1nc(/C=C/c2ccc(F)cc2)oc1NC1CCCCC1`: 0.903%; `COc1ccc(NC(=O)c2ccc3oc(=O)c(S(=O)(=O)c4ccc(F)cc4)cc3c2)c(OC)c1`: -0.513%; `Oc1c(C(c2ccc(F)cc2)N2CCN(Cc3ccccc3)CC2)sc2nc(-c3ccco3)nn12` (stereo unspecified): -0.524%.

Turning to `CCOC(=O)c1cccc(NC(=O)c2cc(CN3CCCC3)on2)c1`, the activation was 0.429%. Regarding `CCOc1ccccc1N(CC)C(=O)c1cc2ccc3cccnc3c2[nH]1`, the activation was 2.85%.

Take `Cc1ccc(C)n1-c1nnc(N2CCC(C(=O)NCc3ccc(F)cc3)CC2)s1`: the activation is -0.123%. For `CCc1nnc(NC(=O)[C@@H](NC(=O)c2cccc(C)c2)C(C)C)s1` the value was 47.4% (active); for `CCOc1ccccc1NC(=O)Cn1c(=O)n(Cc2ccco2)c(=O)c2sc3ccccc3c21`, -0.0246%; for `Cc1nn(C(C)C(=O)NCCc2ccccc2)c(=O)c2c1sc1ccccc12` (stereo unspecified), -0.291%. `CCOC(=O)c1[nH]c2ccc(C)cc2c1N=C(C)N(C)C`: the activation is 32.1% (active). In the case of `Cc1cc(S(=O)(=O)c2cc3ccc(O)c(C)c3oc2=O)ccc1F`, the activation is 44.2% (active). As to `Cc1cccc(C(C)C)c1NC(=O)C(NS(=O)(=O)c1cccc2nsnc12)c1ccccc1` (stereo unspecified), the activation is -0.333%. On to `Cc1c(Cl)cccc1NC(=O)N1CCN(C(=O)c2nsc3ccccc23)CC1`, for which the activation is -1.09%. Next, `Cc1ccc(C2C3=C(Nc4[nH]n(-c5ccccc5)c(=O)c42)c2ccccc2C3=O)cc1` (stereo unspecified): -0.291%; `COC(=O)C1=C(C)NC2=C(C(=O)c3ccccc32)C1c1ccc(-c2ccc(C(=O)O)cc2)o1` (stereo unspecified): 46.3% (active). With `Cc1noc(C)c1-c1ccc2ncnc(NCc3ccc(F)c(F)c3)c2c1`, the activation is 21.5%. In the case of `COc1ccc(CCNC(=O)Cn2c(=O)n(-c3ccccc3)c(=O)c3c(C)c(C)sc32)cc1OC`, the activation is -1.42%. Regarding `CCOc1cc(-c2nnc(SCC(=O)NC3CCCC3)nc2-c2ccc(OC)c(OCC)c2)ccc1OC`, the activation was 0.306%.

Turning to `COc1ccc(C2C(=O)N(C3CCCCC3)CC(=O)N2Cc2ccccc2Cl)cc1OC` (stereo unspecified), the activation is -1.14%. Next, `CN1C(=O)c2cccc3c(N)ccc(c23)C1=O`: 152% (active); `Cc1ccc(C)c(Cn2c(=O)n(CCC(=O)NCc3ccc4c(c3)OCO4)c(=O)c3sccc32)c1`: -0.659%.

With `Cc1ccc(S(=O)(=O)N2CCc3cc(C(=O)Nc4ccc(Cl)cc4C)ccc32)cc1`, the activation was 0.483%.

As to `CN(C)c1ccc(/C=C2\NC(=S)N(Cc3ccccc3)C2=O)cc1`, the activation is 94.7% (active). Next, `Cc1ccccc1C(=O)NCc1nc(-c2ccc(Cl)cc2)no1`: -0.152%; `CCCN(CCC)c1nc2c(C)cccn2c(=O)c1/C=C1/SC(=S)N(Cc2ccco2)C1=O`: 12%.

On to `CCOC(=O)C1CCN(c2nc3c(S(=O)(=O)c4ccc(CC)cc4)nnn3c3ccc(Cl)cc23)CC1`, for which the activation was 0.759%.
